Inconclusive results are not listed. Activity calls are given as the source filed them. The call rests on the fitted dose curve; in most records, active means well fitted inhibition curve with a large enough effect; inconclusive means small, poorly fitted or top-dose-only effect; inactive means flat fitted curve, though single readings scatter.
Tested on: DIV14
Assay: qHTS profiling for inhibitors of Plasmodium falciparum proliferation (AID 504749); further: nearly all actives have a fitted effect of over 60% in size;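 on activity, negative = inhibition: 0% = DMSO vehicle and full inhibition = artemisinin control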
Settings: P. falciparum in erythrocytes, SYBR Green DNA, 72 h; series mostly up to 28.7 µM; activity, negative = inhibition: at the top concentration
Outline: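 P. falciparum-infected erythrocytes (0.3% parasitemia, 2.5% hematocrit final) were exposed to compounds for 72 h at 37 C in 5% CO2, then lysed with SYBR Green buffer overnight at room temperature; parasite DNA fluorescence was normalized to artemisinin and DMSO controls.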
Potency means the concentration at half of the fitted maximal effect.

Row | SMILES | activity, negative = inhibition | Potency
1 | C#C[C@]1(O)CC[C@H]2[C@@H]3CCc4cc(OC)ccc4[C@H]3CC[C@@]21C | -7.77% (inactive) | 
2 | CCCCNC(=O)NS(=O)(=O)c1ccc(N)cc1 | -4.88% (inactive) | 
3 | Nc1ccc(C(=O)NCC(=O)O)cc1 | -1.3% [at 12.8 µM] (inactive) | 
4 | OC1C(O)C(O)C(O)C(O)C1O (stereo not given) | -19% (inactive) | 
5 | O=S(=O)(O)c1ccc(O)cc1 | -1.64% (inactive) | 
6 | COc1cc(C(=O)NCc2ccc(OCCN(C)C)cc2)cc(OC)c1OC | 0.459% [at 12.8 µM] (inactive) | 
7 | COc1cc(C)nc(-n2nc(C)cc2OC)n1 | 14.4% [at 12.8 µM] (inactive) | 
8 | CC(=O)Oc1ccc(C)cc1 | 8.62% (inactive) | 
9 | CC(=O)NC(=O)c1ccccc1O | 0.23% (inactive) | 
10 | FC(F)(F)C(F)(F)C(F)(F)C(F)(F)C(F)(F)C(F)(F)C(F)(F)C(F)(F)Br | 0.563% (inactive) | 
11 | c1ccc(-c2nc[nH]c2-c2ccccc2)cc1 | -30% (inactive) | 
12 | CCNC(=O)NCc1cccc(Cl)c1 | -0.774% (inactive) | 
13 | O=C(O)Cc1csc(-c2ccc(Cl)cc2)n1 | -9.29% (inactive) | 
14 | Nc1nc(-c2ccccc2)c(Br)c(=O)[nH]1 | -1.29% (inactive) | 
15 | O=c1[nH]c(=O)n([C@H]2C[C@H](O)[C@@H](CO)O2)cc1F | 0.991% (inactive) | 
16 | CC(=O)Nc1ncc([N+](=O)[O-])s1 | 1.54% (inactive) | 
17 | Cc1cccc(C)c1NC(=O)CN1CCCCCC1 | 0.132% (inactive) | 
18 | CC[C@H](c1ccc(O)cc1)[C@@H](CC)c1ccc(O)cc1 | -13.6% [at 12.8 µM] (inactive) | 
19 | Cc1c(-c2ccccc2)oc2c(C(=O)OCCN3CCCCC3)cccc2c1=O | 0.515% [at 12.8 µM] (inactive) | 
20 | CCCCCCCCCCCCCCCCO | -10.3% (inactive) | 

Row | SMILES | activity, negative = inhibition | Potency
21 | Oc1ccccc1C=NCc1ccccc1 | -6.29% (inactive) | 
22 | CCN(CC)CCNC(=O)COc1ccc(OC)cc1 | -20.6% (inactive) | 
23 | COc1cc(N)c(Cl)cc1C(=O)NC1CCN(Cc2ccccc2)CC1 | -7.44% [at 12.8 µM] (inactive) | 
24 | Cc1cc(NS(=O)(=O)c2ccc(N)cc2)nc(C)n1 | 1.88% (inactive) | 
25 | CC(=O)OC[C@H]1O[C@@H](n2ncc(=O)[nH]c2=O)[C@H](OC(C)=O)[C@@H]1OC(C)=O | -1.24% (inactive) | 
26 | CCOc1ccccc1OCCN[C@H](C)Cc1ccc(OC)c(S(N)(=O)=O)c1 | 4.29% (inactive) | 
27 | O=C(NCCc1c[nH]c2ccccc12)c1cccnc1 | -9.5% (inactive) | 
28 | Cc1ccccc1OCC(O)CO (stereo not given) | -0.194% (inactive) | 
29 | Cc1cc(C)cc(OCC2CNC(=O)O2)c1 (stereo not given) | -7.58% (inactive) | 
30 | CCOc1cc(OCC)c(C(=O)CCC(=O)O)cc1OCC | -23.4% (inactive) | 
31 | N#CCC(=O)NN | 4.77% (inactive) | 
32 | O=C(O)C(Cc1cc(I)c(O)c(I)c1)c1ccccc1 (stereo not given) | -0.58% (inactive) | 
33 | CCCCCCCC/C=C\CCCCCCCCN | 10.2% (inactive) | 
34 | CC1=C(C(=O)O)N2C(=O)[C@@H](NC(=O)[C@H](N)c3ccccc3)[C@H]2SC1 | -7.4% (inactive) | 
35 | CCN(CC)CCNc1ccc(CO)c2sc3ccccc3c(=O)c12 |  | 4.26 µM (active)
36 | Cl/C(=C\n1cncn1)c1ccc(Cl)cc1Cl | -7.49% (inactive) | 
37 | CCCCCCCCCCCCCCCC(=O)O | -2.61% (inactive) | 
38 | CC(C)CCCC(C)N (stereo not given) | -3.56% (inactive) | 
39 | CCOC(=O)c1ccc(N)cc1 | -1.01% [at 12.8 µM] (inactive) | 
40 | Cc1c[nH]c2ccccc12 | 7.55% (inactive) | 

Source: PubChem BioAssay (NCATS)
